# According to the supplement of paper PMC4466140:
# What was measured:
# Assay in all cases: SPOT peptide array binding signal intensity (averaged, normalized) (arbitrary units (background-subtracted, floor 0; scale differs between SH3 domains)); higher = stronger binding of the SH3 domain to the peptide
# [1] = target: AgAbp1
# Outline: (§1)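 Detection of bound protein relied on anti-GST antibody, an HRP anti-mouse secondary and luminol, with imaging and quantification in Genespotter. The bound protein was GST-fused SH3 domains from four yeast species, incubated at 10 μg/ml overnight at 4°C in TBS-based blocking buffer on cellulose membranes carrying synthetic 15-mer peptides with cysteines replaced by serines. Binding signal is normalized, background-subtracted spot intensity averaged over replicates, in arbitrary units that differ between domains.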
# [2] = target: AgBbc1
# Outline: as §1
# [3] = target: AgBem1-D1
# Outline: as §1
# [4] = target: AgBzz1-D1
# Outline: as §1
# [5] = target: AgBzz1-D2
# Outline: as §1
# [6] = target: AgCyk3
# Outline: as §1
# [7] = target: AgFus1
# Outline: as §1
# [8] = target: AgHof1
# Outline: as §1
# [9] = target: AgHse1
# Outline: as §1
# [10] = target: AgLsb1
# Outline: as §1
# [11] = target: AgLsb4
# Outline: as §1
# [12] = target: AgMyo5
# Outline: as §1
# [13] = target: AgNbp2
# Outline: as §1
# [14] = target: AgRvs167
# Outline: as §1
# [15] = target: AgSho1
# Outline: as §1
# [16] = target: AgSla1-D1-D2
# Outline: as §1
# [17] = target: AgSla1-D3
# Outline: as §1
# [18] = target: CaAbp1-D1
# Outline: as §1
# [19] = target: CaAbp1-D2
# Outline: as §1
# [20] = target: CaBbc1
# Outline: as §1
# [21] = target: CaBem1-D1
# Outline: as §1
# [22] = target: CaBzz1-D1
# Outline: as §1
# [23] = target: CaBzz1-D2
# Outline: as §1
# [24] = target: CaCyk3
# Outline: as §1
# [25] = target: CaFus1
# Outline: as §1
# [26] = target: CaHof1
# Outline: as §1
# [27] = target: CaHse1
# Outline: as §1
# [28] = target: CaLsb1
# Outline: as §1
# [29] = target: CaLsb4
# Outline: as §1
# [30] = target: CaMyo5
# Outline: as §1
# [31] = target: CaNbp2
# Outline: as §1
# [32] = target: CaRvs167
# Outline: as §1
# [33] = target: CaRvs167-3
# Outline: as §1
# [34] = target: CaSho1
# Outline: as §1
# [35] = target: CaSla1-D1-D2
# Outline: as §1
# [36] = target: CaSla1-D3
# Outline: as §1
# [37] = target: ScAbp1
# Outline: as §1
# [38] = target: ScBbc1
# Outline: as §1
# [39] = target: ScBem1-D1
# Outline: as §1
# [40] = target: ScBzz1-D1
# Outline: as §1
# [41] = target: ScBzz1-D2
# Outline: as §1
# [42] = target: ScCyk3
# Outline: as §1
# [43] = target: ScFus1
# Outline: as §1
# [44] = target: ScHof1
# Outline: as §1
# [45] = target: ScHse1
# Outline: as §1
# [46] = target: ScLsb1
# Outline: as §1
# [47] = target: ScLsb2
# Outline: as §1
# [48] = target: ScLsb3
# Outline: as §1
# [49] = target: ScLsb4
# Outline: as §1
# [50] = target: ScMyo3
# Outline: as §1
# [51] = target: ScMyo5
# Outline: as §1
# [52] = target: ScNbp2
# Outline: as §1
# [53] = target: ScPex13
# Outline: as §1
# [54] = target: ScRvs167
# Outline: as §1
# [55] = target: ScSho1
# Outline: as §1
# [56] = target: ScSla1-D1-D2
# Outline: as §1
# [57] = target: ScSla1-D3
# Outline: as §1
# [58] = target: SpAbp1-D1
# Outline: as §1
# [59] = target: SpBbc1
# Outline: as §1
# [60] = target: SpBzz1-D1
# Outline: as §1
# [61] = target: SpBzz1-D2
# Outline: as §1
# [62] = target: SpCyk3
# Outline: as §1
# [63] = target: SpHof1
# Outline: as §1
# [64] = target: SpHof1-2
# Outline: as §1
# [65] = target: SpHof1-3
# Outline: as §1
# [66] = target: SpHse1
# Outline: as §1
# [67] = target: SpLsb1
# Outline: as §1
# [68] = target: SpLsb4
# Outline: as §1
# [69] = target: SpMyo1
# Outline: as §1
# [70] = target: SpNbp2
# Outline: as §1
# [71] = target: SpPex13
# Outline: as §1
# [72] = target: SpRvs167
# Outline: as §1
# [73] = target: SpSla1-D1-D2
# Outline: as §1
# [74] = target: SpSla1-D3
# Outline: as §1
binder,measurement,setting,value
DLFKPLPEPPTELGR,SPOT peptide array binding signal intensity,[1],2.5
same,SPOT peptide array binding signal intensity,[2],≤ 0
same,SPOT peptide array binding signal intensity,[3],≤ 0
same,SPOT peptide array binding signal intensity,[4],22
same,SPOT peptide array binding signal intensity,[5],≤ 0
same,SPOT peptide array binding signal intensity,[6],1
same,SPOT peptide array binding signal intensity,[7],1
same,SPOT peptide array binding signal intensity,[8],≤ 0
same,SPOT peptide array binding signal intensity,[9],27
same,SPOT peptide array binding signal intensity,[10],≤ 0
same,SPOT peptide array binding signal intensity,[11],5
same,SPOT peptide array binding signal intensity,[12],≤ 0
same,SPOT peptide array binding signal intensity,[13],≤ 0
same,SPOT peptide array binding signal intensity,[14],0.333
same,SPOT peptide array binding signal intensity,[15],1410
same,SPOT peptide array binding signal intensity,[16],≤ 0
same,SPOT peptide array binding signal intensity,[17],≤ 0
same,SPOT peptide array binding signal intensity,[18],≤ 0
same,SPOT peptide array binding signal intensity,[19],≤ 0
same,SPOT peptide array binding signal intensity,[20],≤ 0
same,SPOT peptide array binding signal intensity,[21],≤ 0
same,SPOT peptide array binding signal intensity,[22],≤ 0
same,SPOT peptide array binding signal intensity,[23],≤ 0
same,SPOT peptide array binding signal intensity,[24],≤ 0
same,SPOT peptide array binding signal intensity,[25],7
same,SPOT peptide array binding signal intensity,[26],1
same,SPOT peptide array binding signal intensity,[27],16
same,SPOT peptide array binding signal intensity,[28],≤ 0
same,SPOT peptide array binding signal intensity,[29],≤ 0
same,SPOT peptide array binding signal intensity,[30],≤ 0
same,SPOT peptide array binding signal intensity,[31],≤ 0
same,SPOT peptide array binding signal intensity,[32],6.67
same,SPOT peptide array binding signal intensity,[33],≤ 0
same,SPOT peptide array binding signal intensity,[34],2540
same,SPOT peptide array binding signal intensity,[35],≤ 0
same,SPOT peptide array binding signal intensity,[36],≤ 0
same,SPOT peptide array binding signal intensity,[37],≤ 0
same,SPOT peptide array binding signal intensity,[38],≤ 0
same,SPOT peptide array binding signal intensity,[39],≤ 0
same,SPOT peptide array binding signal intensity,[40],1
same,SPOT peptide array binding signal intensity,[41],≤ 0
same,SPOT peptide array binding signal intensity,[42],≤ 0
same,SPOT peptide array binding signal intensity,[43],≤ 0
same,SPOT peptide array binding signal intensity,[44],1
same,SPOT peptide array binding signal intensity,[45],≤ 0
same,SPOT peptide array binding signal intensity,[46],≤ 0
same,SPOT peptide array binding signal intensity,[47],≤ 0
same,SPOT peptide array binding signal intensity,[48],≤ 0
same,SPOT peptide array binding signal intensity,[49],10
same,SPOT peptide array binding signal intensity,[50],≤ 0
same,SPOT peptide array binding signal intensity,[51],≤ 0
same,SPOT peptide array binding signal intensity,[52],≤ 0
same,SPOT peptide array binding signal intensity,[53],1030
same,SPOT peptide array binding signal intensity,[54],≤ 0
same,SPOT peptide array binding signal intensity,[55],5560
same,SPOT peptide array binding signal intensity,[56],≤ 0
same,SPOT peptide array binding signal intensity,[57],3
same,SPOT peptide array binding signal intensity,[58],≤ 0
same,SPOT peptide array binding signal intensity,[59],≤ 0
same,SPOT peptide array binding signal intensity,[60],≤ 0
same,SPOT peptide array binding signal intensity,[61],≤ 0
same,SPOT peptide array binding signal intensity,[62],1.5
same,SPOT peptide array binding signal intensity,[63],1460
same,SPOT peptide array binding signal intensity,[64],1970
same,SPOT peptide array binding signal intensity,[65],734
same,SPOT peptide array binding signal intensity,[66],0.75
same,SPOT peptide array binding signal intensity,[67],≤ 0
same,SPOT peptide array binding signal intensity,[68],≤ 0
same,SPOT peptide array binding signal intensity,[69],≤ 0
same,SPOT peptide array binding signal intensity,[70],≤ 0
same,SPOT peptide array binding signal intensity,[71],3
same,SPOT peptide array binding signal intensity,[72],5.67
same,SPOT peptide array binding signal intensity,[73],≤ 0
same,SPOT peptide array binding signal intensity,[74],≤ 0
AHFQPQRTAPKPPIS,SPOT peptide array binding signal intensity,[1],2.5
same,SPOT peptide array binding signal intensity,[2],89.8
same,SPOT peptide array binding signal intensity,[3],58.8
same,SPOT peptide array binding signal intensity,[4],16
same,SPOT peptide array binding signal intensity,[5],54.5
same,SPOT peptide array binding signal intensity,[6],≤ 0
same,SPOT peptide array binding signal intensity,[7],≤ 0
same,SPOT peptide array binding signal intensity,[8],3
same,SPOT peptide array binding signal intensity,[9],18
same,SPOT peptide array binding signal intensity,[10],16.8
same,SPOT peptide array binding signal intensity,[11],0.5
same,SPOT peptide array binding signal intensity,[12],954
same,SPOT peptide array binding signal intensity,[13],3970
same,SPOT peptide array binding signal intensity,[14],0.583
same,SPOT peptide array binding signal intensity,[15],≤ 0
same,SPOT peptide array binding signal intensity,[16],≤ 0
same,SPOT peptide array binding signal intensity,[17],1
same,SPOT peptide array binding signal intensity,[18],65.5
same,SPOT peptide array binding signal intensity,[19],33.8
same,SPOT peptide array binding signal intensity,[20],743
same,SPOT peptide array binding signal intensity,[21],958
same,SPOT peptide array binding signal intensity,[22],779
same,SPOT peptide array binding signal intensity,[23],136
same,SPOT peptide array binding signal intensity,[24],≤ 0
same,SPOT peptide array binding signal intensity,[25],≤ 0
same,SPOT peptide array binding signal intensity,[26],≤ 0
same,SPOT peptide array binding signal intensity,[27],2.5
same,SPOT peptide array binding signal intensity,[28],≤ 0
same,SPOT peptide array binding signal intensity,[29],23
same,SPOT peptide array binding signal intensity,[30],33.6
VATSTSPKLPPRGKQ,SPOT peptide array binding signal intensity,[61],≤ 0
same,SPOT peptide array binding signal intensity,[62],≤ 0
same,SPOT peptide array binding signal intensity,[63],1.25
same,SPOT peptide array binding signal intensity,[64],0.5
same,SPOT peptide array binding signal intensity,[65],61.2
same,SPOT peptide array binding signal intensity,[66],0.5
same,SPOT peptide array binding signal intensity,[67],623
same,SPOT peptide array binding signal intensity,[68],6830
same,SPOT peptide array binding signal intensity,[69],≤ 0
same,SPOT peptide array binding signal intensity,[70],≤ 0
same,SPOT peptide array binding signal intensity,[71],2
same,SPOT peptide array binding signal intensity,[72],3730
same,SPOT peptide array binding signal intensity,[73],2
same,SPOT peptide array binding signal intensity,[74],≤ 0
